Experimental data reported in PubChem BioAssay (EPA / NIEHS).
Calls of active or inactive are those of the source. The calls were made as follows: active = hit-call score of the fitted dose curve at least 0.9, where 1 is the maximum; inactive = score below 0.9.

Columns and labels:
[1] = APR_HepG2_P-H2AX_72hr: Apredica 72-hour HepG2 Assay for H2AX Phosphorylation (AID 2282916); details: imaging, actives raise or lower the signal;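 also: phospho-histone H2A.x immunostain intensity per cell marking DNA damage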
In short: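 HepG2 human liver cells were exposed for 72 hr to compounds at 0.39–200 uM (10 concentrations, duplicate per plate) in 0.5% v/v DMSO. Fixed, permeabilized cells were immunolabeled for phospho-histone H2A.x with Hoechst 33342 and imaged by HCS fluorescence; bidirectional fit versus DMSO.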

[2] = APR_HepG2_MitoMembPot_72hr: Apredica 72-hour HepG2 Assay for Mitochondrial Membrane Potential (AID 2282917); details: imaging, actives raise or lower the signal
In short: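 HepG2 cells dosed 72 hr with compound at 0.39–200 uM in duplicate, 0.5% v/v DMSO final. Mitochondria stained with 250 nM MitoTracker Red CMXRos for 30 min before formaldehyde fixation, imaged by high-content fluorescence; bidirectional fit versus DMSO.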

[3] = APR_HepG2_MitoticArrest_72hr: Apredica 72-hour HepG2 Assay for Mitotic Arrest (AID 2282918); details: high-content imaging, actives raise or lower the signal
In short: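 Read-out is phospho-histone H3 immunofluorescence with Hoechst nuclear segmentation, imaged at 20x. Human HepG2 liver cells received ten concentrations (0.39–200 uM, final DMSO 0.5% v/v) for 72 hr before fixation. Gain or loss of signal was fitted relative to DMSO.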

[4] = APR_HepG2_MicrotubuleCSK_72hr: Apredica 72-hour HepG2 Assay for Microtubule CSK Stabilty (AID 2282919); details: HepG2 microtubule cytoskeleton, high-content imaging, actives raise or lower the signal
In short: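 HepG2 cells were exposed 72 hr to compound at 0.39–200 uM in duplicate (0.5% DMSO final), then fixed and permeabilized. Alpha-tubulin immunofluorescence was imaged by high-content microscopy, with bidirectional fitting against DMSO and taxol as positive control.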

[5] = APR_HepG2_P-H2AX_24hr: Apredica 24-hour HepG2 Assay for H2AX Phosphorylation (AID 2282920); details: high-content imaging, actives raise or lower the signal
In short: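 HepG2, 24 hr, cpd 0.39–200 uM (10 conc, duplicate), DMSO 0.5% v/v final. Fix 3.7% formaldehyde, Triton X-100 permeabilize, anti-phospho-H2A.x 1:200 + Hoechst 2 ug/mL. Imaged, bidirectional fit vs DMSO.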

[6] = APR_HepG2_StressKinase_72hr: Apredica 72-hour HepG2 Assay for Stress Kinase (AID 2282921); details: HepG2 stress kinase (phospho-c-Jun) imaging, actives raise or lower the signal
In short: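 Cells were exposed for 72 h to ten concentrations (0.39–200 uM, duplicate) at 0.5% v/v DMSO final, then fixed with 3.7% formaldehyde, permeabilized and immunostained for phospho-c-Jun (Cy3 secondary) with Hoechst nuclear counterstain.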

[7] = APR_HepG2_StressKinase_24hr: Apredica 24-hour HepG2 Assay for Stress Kinase (AID 2282922); details: HepG2 stress kinase (phospho-c-Jun) imaging, actives raise or lower the signal
In short: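 HepG2 cells exposed 24 h to 0.39–200 uM compound in duplicate (0.5% v/v DMSO final). Cells fixed in 3.7% formaldehyde, permeabilized and immunostained for phospho-c-Jun; read by high-content fluorescence imaging, fitted bidirectionally against DMSO.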

[8] = APR_HepG2_p53Act_72hr: Apredica 72-hour HepG2 Assay for p53 Activation (AID 2282923); details: high-content imaging, actives raise or lower the signal;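 also: average cellular p53 protein immunofluorescence intensity in HepG2 cells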
In short: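 Cells were dosed for 72 hr with compounds at 0.39–200 uM in duplicate (final DMSO 0.5% v/v), then fixed in 3.7% formaldehyde, permeabilized with Triton X-100 and immunostained for p53 (Cy5) with Hoechst 33342 nuclear counterstain.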

[9] = APR_HepG2_MitoMass_72hr: Apredica 72-hour HepG2 Assay for Mitochondrial Mass (AID 2282924); details: high-content imaging, actives raise or lower the signal;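 also: MitoTracker Red CMXRos stain intensity per cell imaged as mitochondrial mass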
In short: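 HepG2 cells dosed 72 hr at 0.39–200 uM (0.5% DMSO), in duplicate. MitoTracker Red CMXRos 250 nM loaded 30 min before formaldehyde fixation; high-content fluorescence imaging, bidirectional fit versus DMSO.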

[10] = APR_HepG2_NuclearSize_72hr: Apredica 72-hour HepG2 Assay for Nuclear Size (AID 2282925); details: high-content imaging, actives raise or lower the signal
In short: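 HepG2 cells dosed 72 h at 0.39–200 uM (10 concentrations, duplicate) in 0.5% v/v DMSO final. Fixed, Hoechst 33342-stained nuclei imaged; nuclear diameter measured by automated image analysis. Bidirectional fit versus DMSO.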

Measured: AC50

CCCCCCCCO
inactive: [1] | [2] | [3] | [4] | [5] | [6] | [7] | [8] | [9] | [10]

CCOC(=O)c1ccc(C2CCC(NC[C@H](O)COc3ccc(O)c(NS(C)(=O)=O)c3)CC2)cc1 (stereo partly drawn)
inactive: [2] | [6] | [9]
active: [1] 14 µM | [3] 20.3 µM | [4] 41.9 µM | [5] 40 µM | [7] 28.3 µM | [8] 14.5 µM | [10] 22.7 µM

CC(C)CCCCCCCOC(=O)CCCCC(=O)OCCCCCCCC(C)C
inactive: [1] | [2] | [3] | [4] | [5] | [6] | [7] | [8] | [9] | [10]

CC(O)CN(CCN(CC(C)O)CC(C)O)CC(C)O (stereo not drawn)
inactive: [1] | [2] | [3] | [4] | [5] | [6] | [7] | [8] | [9] | [10]

Nc1nc2ncc(CNc3ccc(C(=O)N[C@@H](CCC(=O)O)C(=O)O)cc3)nc2c(=O)[nH]1
inactive: [1] | [2] | [3] | [4] | [5] | [6] | [7] | [8] | [9] | [10]

O=C(O)c1cccc(Oc2ccccc2)c1
inactive: [1] | [2] | [3] | [4] | [5] | [6] | [7] | [8] | [9] | [10]

Cn1c(=O)cc(Oc2ccc(F)cc2F)c2cnc(NCC(C)(C)O)nc21
inactive: [1] | [2] | [3] | [4] | [5] | [6] | [7] | [8] | [9] | [10]

COc1ccc(/C=C/S(=O)(=O)NC(=O)c2ccc(C)cc2Cl)cc1
active: [1] 100 µM | [2] 12.8 µM | [3] 102 µM | [5] 106 µM | [8] 113 µM
inactive: [4] | [6] | [7] | [9] | [10]

C[C@](N)(Cc1ccc(O)c(O)c1)C(=O)O
active: [2] 58.4 µM
inactive: [1] | [3] | [4] | [5] | [6] | [7] | [8] | [9] | [10]

CC(C)=CCCC(C)=CC=O
inactive: [1] | [2] | [3] | [4] | [5] | [6] | [7] | [8] | [9] | [10]

CNCc1ccc(NC(=O)c2c[nH]c3c2C(=O)CCC3)cc1
inactive: [1] | [2] | [3] | [4] | [5] | [6] | [7] | [8] | [9] | [10]

O=C(NS(=O)(=O)/C=C/c1ccccc1)c1ccc(F)cc1Cl
inactive: [1] | [2] | [3] | [4] | [5] | [6] | [7] | [8] | [9] | [10]

O=C1OC(=O)C2C3C=CC(C3)C12 (stereo not drawn)
inactive: [1] | [2] | [3] | [4] | [5] | [6] | [7] | [8] | [9] | [10]

CCCCC(CC)COC(=O)CCCCCCCCC(=O)OCC(CC)CCCC (stereo not drawn)
inactive: [6] | [7] | [8] | [10]
active: [1] 68.2 µM | [2] 83.4 µM | [3] 111 µM | [4] 87.6 µM | [5] 116 µM | [9] 36.5 µM

CC/C(=C\C(=N/O)C(N)=O)C(C)[N+](=O)[O-] (stereo not drawn)
inactive: [1] | [2] | [3] | [4] | [5] | [6] | [7] | [8] | [9] | [10]

CC(C)=CCCC(C)CCO (stereo not drawn)
inactive: [1] | [2] | [4] | [5] | [6] | [8] | [10]
active: [3] 0.0229 µM | [9] 0.0391 µM

C=CC(=C)CCC=C(C)C
inactive: [1] | [2] | [3] | [4] | [5] | [6] | [7] | [8] | [9] | [10]

CCC(C)(C)C(=O)O[C@H]1C[C@@H](C)C=C2C=C[C@H](C)[C@H](CC[C@@H]3C[C@@H](O)CC(=O)O3)[C@H]21
active: [1] 58.8 µM | [3] 2.62 µM | [5] 73.8 µM | [6] 100 µM | [8] 29.6 µM | [9] 0.559 µM
inactive: [2] | [4] | [10]
